From the supplement of paper PMC10981050
Where “and” joins values, the source holds several entries; their conditions need not be identical. Equal entries are not always repeated. Structures can show the parent of a compound that is named as a salt.

Tests used:
Experiment in all cases: cell viability relative to vehicle control; higher = less cytotoxic
Settings in all cases: 10 µM
K562 = test system: K562
Method in brief: (§1)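 CRISPR-edited SRSF2 P95 mutant and isogenic wild-type clones of four leukaemia lines were screened against Selleck bioactive, kinase and epigenetic probe libraries, with identity-inconsistent compounds removed. Compounds were acoustically dispensed into 384-well plates at a single 10 µM dose, with 2000 cells in 50 µL medium per well. After 48 h, supernatant was removed and CellTiter-Glo luminescence was read. Viability was expressed as percent of the on-plate DMSO vehicle control, analysed in Genedata Screener.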

MARIMO = test system: MARIMO
Method in brief: as §1

MOLM14 = test system: MOLM14
Method in brief: as §1

OCI-AML2 = test system: OCI-AML2
Method in brief: as §1

SMILES	cell viability (K562; SRSF2 genotype: SRSF2 P95H/wt)	cell viability (K562; SRSF2 genotype: SRSF2 wt/wt)	cell viability (MARIMO; SRSF2 genotype: SRSF2 P95H/wt)	cell viability (MARIMO; SRSF2 genotype: SRSF2 wt/wt)	cell viability (MOLM14; SRSF2 genotype: SRSF2 P95H/wt)	cell viability (MOLM14; SRSF2 genotype: SRSF2 wt/wt)	cell viability (OCI-AML2; SRSF2 genotype: P95H/wt)	cell viability (OCI-AML2; SRSF2 genotype: wt/wt)
Cc1cc2c(C(C)C)c(O)c(O)c(C=O)c2c(O)c1-c1c(C)cc2c(C(C)C)c(O)c(O)c(C=O)c2c1O	2.58% and 2.65%	13.3%	11.7%	15.4%	0.51%	1.24%	0.59%	1.12%
O=P1(N(CCCl)CCCl)NCCCO1 (stereo unspecified) [Cyclophosphamide monohydrate]	105% and 103%	108%	94.6%	106%	99.2%	102%	100%	106%
C=C1[C@H]2C[C@@]3([C@@H]1O)[C@@H](CC2=O)[C@]12[C@@H]4C[C@H]3[C@H]1N(CC)C[C@]4(C)CC[C@@H]2O [Songorine]	96.8% and 99.6%	101%	98%	98.8%	102%	98.4%	103%	103%
ClC(Cl)=C(c1ccc(Cl)cc1)c1ccc(Cl)cc1	103% and 96.8%	106%	89.6%	99.1%	96.8%	105%	100%	108%
COc1cc(C)[nH]c(=O)c1CNC(=O)c1c(C)n([C@H](C)C2CCN(CC(F)(F)F)CC2)c2ccccc12	103% and 99%	110%	103%	110%	97.2%	95.3%	103%	109%
CC(C)(C)c1cc(C=C(C#N)C#N)cc(C(C)(C)C)c1O [Tyrphostin 9 (SF 6847)]	14.4% and 18.5%	18.5%	23.8%	23.8%	17.7%	12.2%	5.2%	11.5%
C=C1CCC2C(/C=C(\C)C(=O)C3(OC(C)=O)CC(C)C(OC(=O)c4ccccc4)C3C1OC(C)=O)C2(C)C (stereo unspecified) [Euphorbia factor L3]	48% and 62.5%	59.5%	34.8%	33.8%	47.6%	32.9%	65.8%	22.4%
O=C(NCC1CCOCC1)c1cnc(Nc2ccc(Cl)cc2Cl)nc1C(F)(F)F	95% and 97.7%	98%	93.5%	104%	103%	104%	98.5%	102%
C=CC[C@]1(O)CC[C@H]2[C@@H]3CCC4=CC(=O)CCC4=C3C=C[C@@]21C [Altrenogest]	92.6% and 98.1%	97.5%	99.9%	102%	99.8%	107%	109%	96.9%
COc1cc2c(cc1OC)[C@@H](Cc1ccc(O)c(Oc3cc4c(cc3OC)CCN(C)[C@@H]4Cc3ccc(O)cc3)c1)N(C)CC2.[O-][Cl+3]([O-])([O-])O [Liensinine perchlorate]	76.2% and 65.4%	65.4%	55.5%	66.8%	50.4%	56.1%	51.5%	45%
Cc1sc2c(c1C)C(c1ccc(Cl)cc1)=N[C@@H](CC(=O)Nc1ccc(O)cc1)c1nnc(C)n1-2	60.9% and 68.8%	71.9%	27.3%	35.8%	18%	14.1%	17.7%	32.3%
CC1=C[C@H]2Cc3[nH]c(=O)ccc3[C@]3(C1)NCCC[C@H]23 [Huperzine B]	110% and 97%	113%	109%	103%	113%	108%	105%	94.8%
OC(CNc1ccccc1)Cn1c2ccc(Br)cc2c2cc(Br)ccc21 (stereo unspecified)	74.2% and 72.5%	66.2%	85.1%	98.2%	87.2%	58.1%	52.3%	83.5%
C=C[C@H]1CN2CC[C@@]3(C(=O)Nc4ccccc43)[C@@H]2C[C@@H]1/C(=C\OC)C(=O)OC [Isocorynoxeine]	81.8% and 92.6%	82.3%	77.4%	72.7%	84.4%	79.5%	88.2%	83.3%
CN1C(=O)CCS(=O)(=O)C1c1ccc(Cl)cc1 (stereo unspecified) [Chlormezanone (Trancopal)]	102% and 101%	93.5%	97%	96.7%	93.1%	97.2%	94.1%	95.6%
c1csc(-c2ccc(-c3cccs3)s2)c1 [2,2':5',2''-Terthiophene]	95.8% and 89.3%	97.1%	88.1%	100%	91.7%	98.7%	84.6%	85.4%
Cc1cccc(C(C)c2c[nH]cn2)c1C (stereo unspecified) [Medetomidine HCl]	97.2% and 99.8%	95.1%	95.1%	107%	101%	102%	97%	113%
NCC(O)c1ccc(O)cc1 (racemic) [(+,-)-Octopamine HCl]	91.4% and 95.7%	97.6%	96.5%	96.5%	99.5%	96.8%	93.1%	97.3%
COc1ccc(C[C@H]2NC[C@H](O)[C@H]2OC(C)=O)cc1 [Anisomycin]	4.09% and 9.55%	7.54%	13.6%	6.74%	0.46%	0.44%	3.57%	10.5%

SMILES	cell viability (K562; SRSF2 genotype: SRSF2 P95H/wt)	cell viability (K562; SRSF2 genotype: SRSF2 wt/wt)	cell viability (MARIMO; SRSF2 genotype: SRSF2 P95H/wt)	cell viability (MARIMO; SRSF2 genotype: SRSF2 wt/wt)	cell viability (MOLM14; SRSF2 genotype: SRSF2 P95H/wt)	cell viability (MOLM14; SRSF2 genotype: SRSF2 wt/wt)	cell viability (OCI-AML2; SRSF2 genotype: P95H/wt)	cell viability (OCI-AML2; SRSF2 genotype: wt/wt)
CN(C)C1C(=O)C(C(N)=O)=C(O)C2(O)C(=O)C3=C(O)c4c(O)cccc4C(C)(O)C3CC12 (stereo unspecified) [Tetracycline hydrochloride]	84.5% and 91.2%	90.4%	90.7%	96.3%	102%	98.3%	89.3%	95.9%
N#CC(C#N)=Cc1ccc(O)c(O)c1 [AG 18 (Tyrphostin 23)]	86.3% and 84.4%	80.7%	78.4%	79.8%	81.5%	86.5%	78.8%	82%
CCN(CC)CCOC(=O)C(O)(c1ccccc1)c1ccccc1 [Benactyzine hydrochloride]	87.1% and 93%	84.2%	93%	98.4%	92.6%	94.4%	89.8%	92.6%
COc1ccc(/C=C/c2cc(OC)cc(OC)c2)cc1 [3,4',5-Trimethoxy-trans-stilbene]	26.9% and 46.4%	39.7%	47.5%	35.7%	15.3%	6.3%	38.2%	36.4%
CC1=C2C(=O)[C@H]3[C@@H](CC=C4C[C@@H](O)CC[C@@]43C)[C@@H]2CC[C@]12O[C@@H]1C[C@H](C)CN[C@H]1[C@H]2C [Jervine]	91.9% and 81.4%	85.2%	89.1%	98.5%	91.4%	101%	92.7%	92.4%
COc1cc(C)[nH]c(=O)c1CNC(=O)c1c(C)n([C@H](C)C2CCOCC2)c2ccccc12	111% and 102%	94.9%	106%	118%	103%	101%	106%	104%
CC(C)[C@]12O[C@H]1[C@@H]1O[C@]13[C@]1(O[C@H]1C[C@H]1C4=C(CC[C@@]13C)C(=O)OC4)[C@@H]2O [Triptolide]	5.55% and 15%	8.7%	10.4%	6.31%	2.33%	0.54%	5.79%	16%
CC[C@]12C=CCN3CC[C@]4(C(=C(C(=O)OC)C1)Nc1ccccc14)[C@@H]32 [Tabersonine hydrochloride]	18.2% and 28.9%	32.3%	13%	13.8%	3.62%	1.08%	8.35%	13.7%
CC(C)OC(=O)[C@H](C)N[P@](=O)(CO[C@H](C)Cn1cnc2c(N)ncnc21)Oc1ccccc1 [Tenofovir Alafenamide (GS-7340)]	100% and 106%	97.3%	93.8%	91.2%	87%	90.6%	31.5%	53.6%
CC(=O)OC12COC1CC(O)C1(C)C(=O)C(O)C3=C(C)C(O)CC(O)(C(OC(=O)c4ccccc4)C21)C3(C)C (stereo unspecified) [10-DAB (10-Deacetylbaccatin)]	103% and 110%	103%	109%	108%	111%	105%	105%	98.3%
C/C(O)=C(\C#N)C(=O)Nc1cc(Br)ccc1Br	88.8% and 87.1%	89.1%	88.4%	96.5%	78.9%	93.7%	86.1%	87.7%
C[C@H]1CCCC(=O)CCC/C=C/c2cc(O)cc(O)c2C(=O)O1 [Zearalenone]	101% and 93.8%	99.5%	82.7%	88.8%	79.2%	99%	88.7%	97.7%
O=C1CC[C@@]2(O)[C@H]3Cc4ccc(O)c5c4[C@@]2(CCN3CC2CC2)[C@H]1O5 [Naltrexone HCl]	98.5% and 105%	97.7%	98.8%	103%	99.9%	103%	106%	99.8%
C[C@@H]1CC[C@@]2(OC1)O[C@H]1C[C@H]3[C@@H]4CC=C5C[C@@H](O[C@@H]6O[C@H](CO)[C@@H](O[C@@H]7O[C@@H](C)[C@H](O)[C@@H](O)[C@H]7O)[C@H](O)[C@H]6O[C@@H]6O[C@@H](C)[C@H](O)[C@@H](O)[C@H]6O)CC[C@]5(C)[C@H]4CC[C@]3(C)[C@H]1[C@@H]2C [Dioscin (Collettiside III)]	0.8% and 0.73%	0.55%	1.89%	0.64%	0.47%	0.55%	0.51%	0.51%
NC(=O)CN1CCCC1=O [Piracetam]	96.1% and 103%	98.7%	102%	102%	99.6%	105%	103%	112%
O=c1[nH]c2ccc(Cl)cc2c(N[C@@H]2CN3CCC2CC3)c1-c1nc2ccccc2[nH]1	2.58% and 2.45%	0.48%	0.55%	0.36%	0.07%	-0.01%	0.04%	0.75%
C[C@]12C=CC(=O)C=C1CC[C@@H]1[C@@H]2CC[C@@]2(C)[C@H]1CC[C@]2(C)O [Methandrostenolone]	102% and 107%	102%	103%	105%	103%	110%	115%	104%
O=C1C=CC[C@@H]2[C@H]3CCCN4CCC[C@@H](CN12)[C@@H]34 [Sophocarpine]	103% and 107%	102%	108%	111%	106%	106%	98.4%	108%
